Several values for one entry are separate records, joined by “and”; a condition that tells them apart may be missing. Equal entries are not always repeated. Inconclusive results are not listed. Where a call stands in place of a potency, no number is given. Some compounds were tested as several samples or in several runs, with calls that do not always agree. Activity calls are given as the source filed them. Unless noted, calls come from the whole dose curve; as a rule, active = well fitted curve in the direction sought with a large enough effect in the repeat runs; inconclusive = weak or mixed curves; inactive = no such curve, though single readings can be large; an effect the other way counts as inactive or inconclusive.
Experiments:
[1] = qHTS assay to identify small molecule antagonists of the estrogen related receptor (ERR) signaling pathway from Tox21 library - cell viability counter screen (AID 1224834); note: nearly all actives have a fitted effect of over 30% in size
Outline: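 Fluorescence from CellTiter-Fluor gives the viability read-out, taken 30 min after reagent addition. Before that, ERR cells seeded 6 h earlier were incubated with compounds for 17.5 h at 37 C.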

[2] = biological target: Luciferin 4-monooxygenase (Photinus pyralis) (UniProt P08659); assay: qHTS assay to identify small molecule inhibitors of firefly luciferase (AID 1224835); note: nearly all actives have a fitted effect of over 25% in size
Sequence of Luciferin 4-monooxygenase (Photinus pyralis) (P08659 whole entry, looked up): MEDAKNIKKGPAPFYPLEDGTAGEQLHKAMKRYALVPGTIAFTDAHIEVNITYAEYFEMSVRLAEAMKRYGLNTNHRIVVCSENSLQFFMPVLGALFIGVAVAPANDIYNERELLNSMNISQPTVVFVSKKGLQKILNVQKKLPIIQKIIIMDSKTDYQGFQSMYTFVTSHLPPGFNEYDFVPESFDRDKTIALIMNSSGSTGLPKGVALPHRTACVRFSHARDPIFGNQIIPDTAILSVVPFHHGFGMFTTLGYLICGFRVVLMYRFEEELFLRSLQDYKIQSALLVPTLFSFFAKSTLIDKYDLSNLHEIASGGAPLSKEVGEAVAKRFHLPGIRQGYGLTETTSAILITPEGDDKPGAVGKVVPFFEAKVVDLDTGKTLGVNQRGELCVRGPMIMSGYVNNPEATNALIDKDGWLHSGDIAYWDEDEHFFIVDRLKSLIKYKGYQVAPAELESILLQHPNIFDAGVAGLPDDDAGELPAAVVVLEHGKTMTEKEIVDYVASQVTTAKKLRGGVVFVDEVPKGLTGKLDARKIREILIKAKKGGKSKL
Outline: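 Biochemical qHTS: compounds run as interplate titrations against purified firefly enzyme, with D-luciferin and ATP each at its KM concentration. Light output recorded by CCD imaging.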

[3] = qHTS assay to identify small molecule agonists of the constitutive androstane receptor (CAR) signaling pathway - cell viability counter screen (AID 1224836); note: nearly all actives have a fitted effect of over 45% in size
Outline: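 HepG2 cells stably carrying hCAR and a CYP2B6-2.2kb reporter were plated 4 h, then given compounds at 15 concentrations plus PK11195 (final 0.75 uM). After 23 h at 37 C, viability was read by CellTiter-Fluor fluorescence.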

[4] = qHTS assay to identify small molecule antagonists of the constitutive androstane receptor (CAR) signaling pathway - cell viability counter screen (AID 1224837); note: nearly all actives have a fitted effect of over 45% in size
Outline: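 HepG2-CYP2B6-hCAR cells, 2500/well, 4 hr pre-incubation; compound titration, 15 conc.; CITCO 50 nM final; 23 hr, 37 C/5% CO2; CellTiter-Fluor, fluorescence intensity.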

[5] = biological target: Nuclear receptor subfamily 1 group I member 3 (Homo sapiens) (UniProt Q14994); assay: qHTS assay to identify small molecule antagonists of the constitutive androstane receptor (CAR) signaling pathway (AID 1224838); note: nearly all actives have a fitted effect of over 40% in size; note: potency is the fitted concentration of half-maximal effect
Sequence of Nuclear receptor subfamily 1 group I member 3 (Homo sapiens) (Q14994 whole entry, looked up): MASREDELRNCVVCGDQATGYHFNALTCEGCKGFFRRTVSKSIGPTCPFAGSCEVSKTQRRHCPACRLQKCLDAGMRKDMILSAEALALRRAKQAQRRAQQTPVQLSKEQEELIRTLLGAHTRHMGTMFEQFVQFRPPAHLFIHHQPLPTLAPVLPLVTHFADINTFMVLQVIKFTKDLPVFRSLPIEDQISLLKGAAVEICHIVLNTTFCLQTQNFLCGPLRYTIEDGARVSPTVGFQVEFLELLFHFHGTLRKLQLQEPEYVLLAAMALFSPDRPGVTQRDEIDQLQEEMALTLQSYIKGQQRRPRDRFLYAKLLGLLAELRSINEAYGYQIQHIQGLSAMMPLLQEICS
Outline: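 HepG2-CYP2B6-hCAR cells; 4 h pre-incubation; cpd (15 conc) + CITCO 50 nM final; 24 h, 37 C/5% CO2; ONE-Glo, luminescence.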

[6] = biological target: Nuclear receptor subfamily 1 group I member 3 (Homo sapiens) (UniProt Q14994); assay: qHTS assay to identify small molecule agonists of the constitutive androstane receptor (CAR) signaling pathway (AID 1224839);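 note: HepG2 cells stably carrying human CAR and a CYP2B6 luciferase reporter; nearly all actives have a fitted effect of over 15% in size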
Outline: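 HepG2 cells stably expressing hCAR and a CYP2B6-2.2kb luciferase reporter were treated with compounds at 15 concentrations plus 0.75 uM PK11195 (final) for 24 h at 37 C; luminescence was read after ONE-Glo addition.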

[7] = qHTS assay to identify small molecule antagonists of the estrogen related receptor signaling pathway with the pleiotropic PPARgamma coactivator (PGC) from Tox21 10K library - cell viability counter screen (AID 1224840; active = well fitted cell-killing curve with a large enough effect in the repeat runs, not every such curve was filed as active; note: nearly all actives have a fitted effect of over 40% in size)
Outline: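 PGC/ERR cells, 2,000/well; 6 h pre-incubation 37 C/5% CO2; cpd in DMSO via pin tool; 17.5 h 37 C; CellTiter-Fluor, 30 min; fluorescence.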

[8] = qHTS assay to identify small molecule agonists of the hypoxia (HIF-1) signaling pathway - cell viability counter screen (AID 1224844; calls by dose curve; note: nearly all actives have a fitted effect of over 50% in size)
Outline: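 ME-180 HRE-bla cells, 2,000/well, 0.5% dialyzed FBS; 5 hr settle, 17 hr compound at 37C/5% CO2; CCF4-AM reporter read first, then CellTiter-Glo luminescence after 30 min RT.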

[9] = qHTS assay to identify small molecule agonists of H2AX (AID 1224845; active = well fitted activation curve with a large enough effect in the signal ratio in the repeat runs, not every such curve was filed as active; the % refers to the signal ratio)
Outline: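 Wild-type CHO-K1 cells, plated overnight, exposed 3hr at 37C to 15 concentrations (0.76% DMSO final). Lysed, then HTRF anti-pH2AX (S139) cryptate and anti-H2AX-d2 antibodies, 24 hr room temperature; 665/620 nm emission read.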

[10] = qHTS assay to identify small molecule agonists of H2AX - cell viability counter screen (AID 1224847; calls by dose curve; note: top concentration of the series differs between compounds; nearly all actives have a fitted effect of over 30% in size)
Outline: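 Wild-type CHO-K1 cells (10% FBS medium) were plated overnight at 37C, exposed to compounds at 15 concentrations for 3 hr at 37C (0.76% DMSO final), and viability was read as CellTiter-Glo luminescence after 30 min at room temperature.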

[11] = qHTS RealTime-Glo MT Cell Viability Assay in HepG2 cells - 24 hour (AID 1224867); note: nearly all actives have a fitted effect of over 50% in size
Outline: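 Cell number in HepG2 cultures estimated from NanoLuc luminescence generated by metabolic reduction of a prosubstrate by living cells. The homogeneous, nonlytic format allowed repeated reads at 0, 8, 16, 24, 32 and 40 h of compound exposure.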

[12] = qHTS RealTime-Glo MT Cell Viability Assay in HEK293 cells - 32 hour (AID 1224868); note: top concentration of the series differs between compounds; nearly all actives have a fitted effect of over 50% in size
Outline: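 Homogeneous bioluminescent viability format in HEK293 cells (600 cells/well). Following 5 h at 37 C/5% CO2, 23 nL compound was pintooled; the signal was measured repeatedly during 40 h incubation.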

[13] = A CellTox Green Cytotoxicity Assay to monitor cytotoxicity in HEK293 cells - 0 hour (AID 1224869); note: nearly all actives have a fitted effect of over 50% in size
Outline: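 Nonlytic real-time cytotoxicity: HEK293 + CellTox Green reagent plated, 5 h preincubation, pintool compound addition (23 nL in DMSO), 37 C for 40 h, fluorescence measured at successive time points.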

[14] = biological target: Thyrotropin receptor (Homo sapiens) (UniProt P16473); assay: qHTS assay to identify small molecule agonists of the thyroid stimulating hormone receptor (TSHR) signaling pathway (AID 1224843; calls by dose curve; note: nearly all actives have a fitted effect of over 45% in size)
Sequence of Thyrotropin receptor (Homo sapiens) (P16473 whole entry, looked up): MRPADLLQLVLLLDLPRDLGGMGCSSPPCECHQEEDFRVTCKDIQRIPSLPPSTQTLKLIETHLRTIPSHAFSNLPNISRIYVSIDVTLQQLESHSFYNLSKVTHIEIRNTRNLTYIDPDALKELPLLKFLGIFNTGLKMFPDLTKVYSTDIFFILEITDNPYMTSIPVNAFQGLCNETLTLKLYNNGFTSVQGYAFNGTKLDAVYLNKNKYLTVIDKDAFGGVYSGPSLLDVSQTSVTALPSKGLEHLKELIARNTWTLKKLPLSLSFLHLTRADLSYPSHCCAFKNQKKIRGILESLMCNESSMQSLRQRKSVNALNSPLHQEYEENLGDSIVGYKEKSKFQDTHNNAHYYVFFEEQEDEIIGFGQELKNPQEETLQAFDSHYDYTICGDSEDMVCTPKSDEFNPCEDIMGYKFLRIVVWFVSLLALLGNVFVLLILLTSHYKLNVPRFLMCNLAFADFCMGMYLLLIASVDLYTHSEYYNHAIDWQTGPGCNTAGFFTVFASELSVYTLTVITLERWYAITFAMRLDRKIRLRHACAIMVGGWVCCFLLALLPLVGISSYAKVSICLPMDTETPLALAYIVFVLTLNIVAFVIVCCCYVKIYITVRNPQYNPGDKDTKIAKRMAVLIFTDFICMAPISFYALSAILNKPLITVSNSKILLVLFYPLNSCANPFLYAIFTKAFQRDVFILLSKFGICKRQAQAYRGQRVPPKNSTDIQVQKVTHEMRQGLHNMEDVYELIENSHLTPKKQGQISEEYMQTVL
Outline: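 TSHR-HEK293 cells in agonist mode, 30 min room-temperature step, then cAMP measured by competitive HTRF (cAMP-d2 with anti-cAMP cryptate) after 1 h at room temperature. Tested at 15 concentrations in triplicate.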

[15] = qHTS assay to identify small molecule antagonists of the estrogen related receptor signaling pathway with the pleiotropic PPARgamma coactivator (PGC) from Tox21 10K library (AID 1224841; call rule not given here)
Outline: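 PGC/ERR cell line, 2,000 cells/well; 6 h pre-incubation 37 C/5% CO2; compounds (DMSO) pinned in; 18 h, 37 C; One-Glo, 30 min RT; luminescence.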

[16] = qHTS assay to identify small molecule agonists of the estrogen related receptor signaling pathway with the pleiotropic PPARgamma coactivator (PGC) from Tox21 10K library (AID 1224842); note: nearly all actives have a fitted effect of over 15% in size
Outline: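 PGC/ERR reporter cell line, 2,000 cells per well, incubated 6 h at 37 C before 23 nL compound in DMSO was added. After 18 h at 37 C, One-Glo luminescence read following 30 min at room temperature.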

[17] = qHTS assay to identify small molecule agonists of the hypoxia (HIF-1) signaling pathway (AID 1224846; active = well fitted activation curve with a large enough effect in the signal ratio in the repeat runs, not every such curve was filed as active; the % refers to the signal ratio)
Outline: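 Cell line: CellSensor HRE-bla ME-180; 2,000 cells/well; 0.5% dialyzed FBS; 5 h preincubation; DMSO compound pin transfer; 17 h, 37C, 5% CO2; CCF4-AM added; bla FRET signal scored for activation.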

[18] = qHTS assay to identify small molecule antagonists of the estrogen related receptor (ERR) signaling pathway from Tox21 library (AID 1224848); note: nearly all actives have a fitted effect of over 50% in size
Outline: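 ERR reporter cell line (from NTP) seeded 2,000 cells/well, rested 6 h at 37 C/5% CO2, then pin-dosed with compounds in DMSO. After 18 h at 37 C, ONE-Glo added; luminescence read after 30 min at room temperature.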

[19] = qHTS assay to identify small molecule agonists of the estrogen related receptor (ERR) signaling pathway from Tox21 library (AID 1224849; calls by dose curve; note: nearly all actives have a fitted effect of over 15% in size); conditions: ERR reporter cell line, ONE-Glo luciferase, 18 h; at 92.4 µM (top of the series) unless noted
Outline: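 ERR cells, 6 h pre-incubation 37 C/5% CO2; cpd in DMSO pinned; 18 h 37 C; ONE-Glo added, 30 min RT; luminescence read. Agonist mode, qHTS.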

| SMILES | Potency [1] | Potency [2] | Potency [3] | Potency [4] | Potency [5] | Potency [6] | Potency [7] | Potency [8] | outcome [9] | Potency [10] | Potency [11] | Potency [12] | Potency [13] | Potency [14] | Potency [15] | outcome [16] | outcome [17] | Potency [18] | activity change, positive = activation [19] |
| --- | --- | --- | --- | --- | --- | --- | --- | --- | --- | --- | --- | --- | --- | --- | --- | --- | --- | --- | --- |
| C[N+](C)(C)CCCCCC[N+](C)(C)C | inactive | inactive | inactive | inactive | inactive and 26.6 µM (active) | inactive | inactive | inactive | inactive | inactive | inactive | inactive | inactive | – | – | – | – | – | – |
| CN1CCC(=C2c3ccccc3CC(=O)c3sccc32)CC1 | inactive | inactive | inactive | inactive | inactive | inactive | inactive | inactive | inactive | inactive | inactive | inactive | inactive | inactive | – | – | – | – | – |
| CN1CCN(c2cc3c(cc2F)c(=O)c(C(=O)O)cn3-c2ccc(F)cc2)CC1 | inactive | inactive | inactive | inactive | inactive | inactive | inactive | inactive | inactive | inactive | inactive | inactive | inactive | – | inactive | inactive | inactive | inactive | – |
| N=C(N)c1ccc2cc(OC(=O)c3ccc(N=C(N)N)cc3)ccc2c1 | inactive | inactive | inactive | inactive | inactive | inactive | inactive | inactive | inactive | inactive | inactive | inactive | inactive | – | inactive | inactive | inactive | inactive | – |
| Cc1[nH]c(=O)c(C#N)cc1-c1ccc2nccn2c1 | inactive | inactive | inactive | inactive | inactive | inactive | inactive | inactive | inactive | inactive | inactive | inactive | inactive | inactive | – | – | inactive | – | – |
| CCCN(CCC)CCc1cccc2c1CC(=O)N2 | inactive | inactive | inactive | inactive | inactive | inactive | inactive | inactive | inactive | inactive | inactive | inactive | inactive | inactive | – | – | – | – | – |
| N[C@H]1CN(c2c(F)cc3c(=O)c(C(=O)O)cn(C4C[C@H]4F)c3c2Cl)CC12CC2 (some centres undefined) | inactive | inactive | inactive | inactive | – | inactive | inactive | inactive | inactive | inactive | inactive | inactive | inactive | inactive | inactive | inactive | inactive | inactive | 5.03% [at 42.5 µM] (inactive) |
| Cc1nc2c([nH]1)c(=O)n(C)c(=O)n2Cc1ccco1 | inactive | inactive | inactive | inactive | inactive | inactive | inactive | – | inactive | inactive | inactive | inactive | inactive | – | – | – | inactive | – | – |
| NC(=O)c1ccc(N)cc1 | inactive | inactive | inactive | inactive | inactive | inactive | inactive | inactive | inactive | inactive | inactive | – | inactive | – | inactive | inactive | inactive | inactive | 8.51% (inactive) |
| NC(=O)Nc1ccccc1 | inactive | inactive | inactive | inactive | – | inactive | inactive | inactive | inactive | inactive | inactive | inactive | inactive | inactive | inactive | inactive | inactive | inactive | 8.88% (inactive) |
| Oc1ccc(C2CNCCc3c2cc(O)c(O)c3Cl)cc1 (centres undefined) | inactive | inactive | inactive | inactive | inactive | inactive | inactive | – | – | inactive | inactive | inactive | inactive | inactive | – | – | inactive | – | – |
